# This is a sample that favours compounds with a hit; in the whole collection about 1.7% have one here.
# IkB sig inh: IkB Signaling | ABC-DLBCL IkBa-CBG/CBR dual luciferase ratio, 4 h; response scale: scaled: untreated 0%, proteasome inhibitor 100% | Potency, µM (doses to about 57.1 µM), for the others: at the highest dose IkBa stabilization activation | 0.04% of 110,000 active | AID 445, 2006; active = well fitted curve in the direction sought with a large enough effect in the signal ratio, not every such curve was filed as active; inconclusive = small, poorly fitted or top-dose-only effect, or a change in a side signal; the % refers to the signal ratio;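 note: the direction sought is a rising ratio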
#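 Luminescence ratio of IκBα-fused green versus native red beetle luciferase in OCI-Ly3 cells, 4 h post-doxycycline with compound; red signal alone, scaled from basal (0%) to zero light (-100%), flagged nonspecific or cytotoxic effects.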
# p53ts 39C tox: qHTS Screen for Compounds that Selectively Target Cancer Cells with p53 Mutations: Cytotoxicity of p53ts Cells at the Nonpermissive Temperature | H1299-p53A138V viability at 39C, ATP luminescence, 24 h | Potency, µM (titrated, usually from 46.1 µM), inactives show at the highest dose activity change, negative = cell killing, actives largely listed as cytotoxic | 1.5% of 130,000 active | AID 902, 2007; note: % is set by controls: 0 for no effect and ±100 for the full control effect; nearly all actives have a fitted effect of over 55% in size
# Imprint erasure: qHTS Assay for Compounds that Induce Erasure of Genomic Imprints | mouse ES Peg3-LacZ reporter, beta-gal luminescence, 40 h | Potency, µM (titrated, usually from 60.7 µM), without a hit: at the highest dose activity change, positive = activation, actives largely listed as activators | 0.02% of 110,000 active | AID 1948, 2009
#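 Gelatin-coated wells received 300 freshly trypsinized female ES cells with a Peg3LacZ-Neo reporter on the maternal allele, then incubated 40 hours at 37C. BetaGlo was added for 5 minutes at room temperature before a single luminescence read.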
# p53ts 32C tox: qHTS Screen for Compounds that Selectively Target Cancer Cells with p53 Mutations: Cytotoxicity of p53ts Cells at the Permissive Temperature. H1299-p53A138V at 32C, ATP luminescence viability, 24 h. Potency, µM (top dose mostly 46.1 µM), inactives show at the top dose activity change, negative = cytotoxicity, most hits filed as cytotoxic. 0.93% of 130,000 active. AID 924, 2007;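 note: 0% = DMSO and -100% = full killing by reference compound; nearly all actives have a fitted effect of over 55% in size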
#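 ATP-content luminescence (ATPlite) read-out after 24 h compound exposure at 32C in H1299-p53A138V cells (600/well). Tested up to 46 uM. Normalized to DMSO (0%) and 100 uM tamoxifen (100% killing); Hill-fit AC50.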
# An asterisk follows results filed as active; ? = inconclusive; . = no result given; [ ] = another dose, or the depositor's remark. Unless noted, calls come from the whole dose curve; as a rule, active = well fitted curve in the direction sought with a large enough effect; inconclusive = small, poorly fitted or top-dose-only effect, or another doubt; inactive = no such curve, though single readings can be large; an effect the other way counts as inactive or inconclusive. Potency is the fitted concentration of half-maximal effect.
SMILES,IkB sig inh,p53ts 39C tox,Imprint erasure,p53ts 32C tox
Cc1ccc(C(=O)Nc2ccccc2C(=O)O)cc1S(=O)(=O)N1CCCCCC1,?,4µM*,-19%[10.9 µM],7.9µM*
Cc1ccc(N(C)C(=O)c2cc(S(=O)(=O)N3CCOCC3)cn2C)cc1,-1%,-5%,-4%[10.9 µM],-10%
O=S(=O)(NCCNC/C=C\c1ccc(Br)cc1)c1cccc2cnccc12,-4%,16µM*,.,?
CCc1ccc(C2=CC(c3cccc(OC)c3OC)n3c(nc4ccccc43)N2)cc1 (centres undefined),?,16µM*,-12%[10.9 µM],10µM*
CCC(=O)Nc1cccc(NC(=O)c2cc3ccccc3o2)c1,?,13µM*,-76%,10µM*
COCc1nnc(NC(=O)c2sc3ccccc3c2Cl)s1,?,16µM*,-62%,?
Cc1ccccc1CCNC(=O)c1ccc2c(c1)nc1n2CCC(C)C1 (centres undefined),-1%,13µM*,-2%[10.9 µM],13µM*
O=S(=O)(c1ccc2c(c1)CCN2)N1CCCCCC1,1%,-7%,-5%[10.9 µM],-6%
CCCN1CCN(CCCNC(=O)c2ccc3c(c2)sc2nc(-c4ccc(OCC)cc4)cn23)CC1,?,13µM*,-30%[10.9 µM],?
C=CCNc1nc2c(c(=O)[nH]c(=O)n2C)n1Cc1cccc(C)c1,3%,7.9µM*,-26%,6.3µM*
Cc1cc(=O)n2[nH]c(-c3ccc(F)cc3)nc2n1,?,10µM*,-81%,13µM*
Clc1cccc(-n2ncc3c(N4CCCCCC4)ncnc32)c1,?,13µM*,-12%[10.9 µM],?
BrC(Br)C(Br)Br,7%,-2%,-1%,1%[1.84 µM]
COc1ccc(OC)c(NC(=O)c2c(NCc3ccc(N(C)C)cc3)sc3c2CCCC3)c1,-2%,55%,-5%[10.9 µM],16%
COc1cc(S(=O)(=O)n2c(C)nc3ccccc32)ccc1F,4%,8%,9%,-6%
O=C(c1cc2ccc3cccnc3c2[nH]1)N1CCN(c2ccc(Cl)cc2)CC1,0%,-21%,-3%[10.9 µM],-4%
COc1cc(Cl)c(C)cc1NC(=O)Cn1ncc2c1-c1cc(C)ccc1OC2,-4%,13µM*,-9%[10.9 µM],-3%
Cc1ccc(-n2c(SCc3ccccc3F)nc3[nH]ncc3c2=O)cc1Cl,-6%,?,22%[10.9 µM],?
CNC(=O)c1c(NC(=O)c2ccc(S(=O)(=O)N3CCCC(C)C3)cc2)sc2c1CCC2 (centres undefined),11%,-5%,-9%[10.9 µM],2%
CN(C)c1ccc(C(CNS(=O)(=O)c2ccc(F)cc2)N2CCc3ccccc32)cc1 (centres undefined),?,3%,-9%[10.9 µM],4%
COc1cccc(-c2nccc(N(C)Cc3ccco3)n2)c1,-1%[11.4 µM],10µM*,-60%,10µM*
Cc1ccc2cc3cc(C(=O)N(C)c4ccccc4C)oc3nc2c1,-2%,10µM*,-19%[10.9 µM],?
Cc1ccc2scc(N3CCCCC3C)c(=O)c2c1 (centres undefined),6%,6.3µM*,-17%[10.9 µM],10µM*
Cn1c(SC2=CS(=O)(=O)c3ccccc32)nc2ccccc21,?,13µM*,-23%,?
COc1c(O)cc2c(c1O)C1OC(CO)C(O)[C@H](O)[C@H]1OC2=O (some centres undefined),.,1%,7.9µM*,3%
SMILES,IkB sig inh,p53ts 39C tox,Imprint erasure,p53ts 32C tox
CC1=NN(c2ccccc2)C(=O)/C1=C\c1cc(C)n(-c2ccccc2)c1C,.,20%,.,.
O=c1cc(-c2ccc(O)c(O)c2)oc2ccccc12,.,9%,-49%,-1%
CC(C)c1ccc2oc(-c3ccc(N)cc3)nc2c1,?,6.3µM*,-53%,6.3µM*
Cn1cc(S(=O)(=O)N2CCCCC2)cc1C(=O)N1CCN(c2ccc(F)cc2)CC1,4%,-8%,15%[10.9 µM],0%
CCn1c(=O)cc(C(=O)OC)sc1=Nc1ccc(F)c(F)c1,?,17%,-39%,20µM*
O=c1cc(-c2ccccc2)[nH]c2nc3ccccc3n12,?,2µM*,-92%,2µM*
O=S(=O)(Nc1cccc(-c2ccc(N3CCCCCC3)nn2)c1)c1ccccc1,-1%,?,-8%[10.9 µM],?
CCCCN(CCCNC(=O)c1cc(Nc2ccc(OC)cc2)nc2ccccc12)Cc1ccccc1,-2%,-26%,-10%[10.9 µM],-8%
Cc1ccc(Nc2c(-c3c[nH]c4ccccc34)nc3ccccn23)cc1,?,16µM*,5%[10.9 µM],?
